High-throughput results: PubChem BioAssay, National Center for Advancing Translational Sciences (NCATS)
A selection: hits, their analogues and other compounds. The true share with any hit is near 14%.
Pf growth 96h – inhibits malaria parasite growth, 96 h | P. falciparum luciferase reporter growth, 96 h | Potency, µM (series often up to 28.7 µM), without a hit: top-dose activity change, negative = inhibition, actives largely listed as inhibitors | actives 6.9% (n = 320,000) | AID 504834; note: potency is the fitted concentration of half-maximal effect
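Plates of compound plus infected erythrocytes (2% hematocrit, 0.05% parasitemia final) incubate 96 hours, 37 C, 5% CO2. Detection reagent added; reduced luminescence from the parasites' luciferase reporter flags inhibition.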
HCMV antiviral – blocks human cytomegalovirus replication; HFF cells, HCMV-luciferase reporter, 72 h; active compounds read low; activity change, negative = inhibition, % at 57.5 µM; actives 4.5% (n = 410,000); in the data active = activity change below about -60%; inconclusive = no clear call, values can overlap the other calls; inactive = above about -39%
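Luciferase read-out from HCMV-luciferase-infected HFFs (MOI 1 PFU/cell) 72 h post infection at 37C; compounds added after 16 h cell attachment; activity normalized between buffer-only basal and Salinomycin (10uM) inhibitor controls.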
Giardia FBPA inh – blocks Giardia fructose-bisphosphate aldolase activity | purified Giardia FBPA | actives 0.71% (n = 290,000) | AID 2451 | Potency, µM (top dose mostly 59.6 µM), for inactives: at the top dose activity, negative = inhibition, usual class: inhibitors | A8B2U2; note: potency is the fitted concentration of half-maximal effect; nearly all actives have a fitted effect of over 55% in size
Target sequence (A8B2U2 whole entry, looked up): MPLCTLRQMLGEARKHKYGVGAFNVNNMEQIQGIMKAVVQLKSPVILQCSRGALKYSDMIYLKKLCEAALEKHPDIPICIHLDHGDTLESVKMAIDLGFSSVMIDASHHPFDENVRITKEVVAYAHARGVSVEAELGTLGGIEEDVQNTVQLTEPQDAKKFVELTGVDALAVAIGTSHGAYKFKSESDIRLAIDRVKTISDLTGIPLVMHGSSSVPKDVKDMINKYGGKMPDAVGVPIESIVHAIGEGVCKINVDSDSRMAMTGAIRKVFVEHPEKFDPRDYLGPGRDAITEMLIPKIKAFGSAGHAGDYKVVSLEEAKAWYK
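Giardia FBPA (40 nM reagent) was preincubated 10 min at RT with compound (up to 57.5 uM final), then substrate plus GAPDH/TPI/NAD/arsenate coupling system with diaphorase/resazurin was added; resorufin fluorescence (525/598 nm) was read after 20 min.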
Sm TGR block – blocks Schistosoma mansoni thioredoxin glutathione reductase; purified TGR, DTNB reduction, TNB absorbance 405 nm; actives 3% (n = 360,000); Potency, µM (top dose mostly 114 µM), for the others: top-dose activity change, negative = inhibition, most hits filed as inhibitors; Q962Y6; note: potency is the fitted concentration of half-maximal effect; nearly all actives have a fitted effect of over 60% in size
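Kinetic colorimetric format: TGR-catalysed, NADPH-driven DTNB reduction monitored via TNB absorbance. Enzyme dispensed at 20 nM; compound exposure 15 min at room temperature before reaction start.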
Pf growth 48h – inhibits P. falciparum growth in the first generation, 48 h; Potency, µM (doses to about 28.7 µM), inactives show top-dose activity change, negative = inhibition, most hits filed as inhibitors; actives 5.9% (n = 310,000); P. falciparum luciferase growth in erythrocytes, 48 h; note: potency is the fitted concentration of half-maximal effect
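Firefly luciferase activity from engineered P. falciparum reports growth; inhibitors lower the luminescent signal. Cultures contained 2% hematocrit erythrocytes at 0.1% final parasitemia.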
* = called active by the depositor; ? = inconclusive; . = no result given; + = active, no number. Unless noted, calls come from the whole dose curve; as a rule, active = well fitted curve in the direction sought with a large enough effect; inconclusive = small, poorly fitted or top-dose-only effect, or another doubt; inactive = no such curve, though single readings can be large; an effect the other way counts as inactive or inconclusive. % is set by controls: 0 for no effect and ±100 for the full control effect.

SMILES	Pf growth 96h	HCMV antiviral	Giardia FBPA inh	Sm TGR block	Pf growth 48h
Cc1ccc(C)c(OCC(O)CN2CCCCC2C)c1 (stereo not drawn)	10.4µM*	-4.7	0.4%	-8.3%	?
Cc1csc2nc(O)c(C(=O)NCCC3=CCCCC3)c(=O)n12	?	-13.4	.	3.0%	10.4µM*
Cc1[nH]c2ccccc2c1C(=O)CSc1nc2ccccc2c(=O)n1CCCN1CCOCC1	.	-73.9*	5.8%	-4.0%	?
COC(=O)C(CC(=O)c1ccc(C)cc1)n1nc(C)cc1C (stereo not drawn)	?	29.2	-3.0%	12.6µM*	14.8%
Cc1ccc(S(=O)(=O)NCc2ccccn2)cc1C	?	9.0	-14.0%	8.5%	-21.8%
Cc1ccc(S(=O)(=O)N2CCCC(C(=O)NCC3CCCO3)C2)cc1 (stereo not drawn)	24.7%	33.8	2.9%	1.9%	3.3%
COC(=O)[C@]12CCCCC=C1N(Cc1cccc3ccccc13)C(=O)[C@H](CC(=O)N1CCSCC1)C2	.	6.6	.	.	.
COc1ccc2nc3ccccc3nc2c1N	39.4%	79.4	-10.9%	?	149.5%
Cc1ccc(C)c(NC(=O)C2CCCN(S(=O)(=O)c3c(C)noc3/C=C/N(C)C)C2)c1 (stereo not drawn)	1.6%	8.0	.	-13.0%	?
CCOc1ccc2[nH]c(C(=O)N/N=C/c3cc(OC)c(OC)c(OC)c3)cc2c1	11.7µM*	43.1	7.4%	24.5%	.
CC(=O)c1cccc(NC(=O)CN2C(=O)c3ccccc3Sc3ncccc32)c1	.	20.7	.	-20.8%	.
Cc1cc(Oc2nc3c(C)cccn3c(=O)c2/C=C(\C#N)S(=O)(=O)c2ccccc2)ccc1Cl	2.33µM*	68.8	1.2%	2.2%	?
CC(=O)N1CCc2cc(S(=O)(=O)CCC(=O)N3CCN(c4cccc(C)c4C)CC3)ccc21	.	-5.3	.	0.7%	.
Cc1ccc(CN2CCC(C(=O)c3ccc(F)cc3)CC2)cc1	.	16.4	.	.	.
C=C(c1ccc2nc(NC(=O)OC)[nH]c2c1)c1cccs1	.	-88.4*	.	.	.
CC1CC(C)CN(CCCCOc2ccc([N+](=O)[O-])cc2)C1 (stereo not drawn)	?	31.5	-26.6%	-15.5%	-15.1%
Cn1cc(/C=C/C(=O)N2CCCC(C(=O)c3cccc(C(F)(F)F)c3)C2)cn1 (stereo not drawn)	4.15µM*	-5.4	0.6%	-13.6%	4.6%
O=C(CSc1nnc(-c2ccc(F)cc2)n1CC1CCCO1)NCc1ccco1 (stereo not drawn)	-6.1%	.	12.7%	2.1%	4.1%
Cc1cccc(Oc2ccccc2NC(=O)CN2C(=O)NC3(CCCC3)C2=O)c1	25.6%	-9.9	.	4.7%	?
CC[C@]1(c2ncc[nH]2)Cc2ccccc2O1	.	.	-3.2%	.	.
Cc1ccc2c(c1)C1CN(C)CCC1N2C(=O)Nc1cccc(C(F)(F)F)c1 (stereo not drawn)	.	-5.8	1.3%	-21.2%	9.28µM*
CCOc1ccc(Br)cc1S(=O)(=O)NCc1ccncc1	13.1µM*	-35.1	-1.5%	4.4%	-0.6%
Cc1ccccc1Oc1nc2c(C)cccn2c(=O)c1/C=C(\C#N)C(=O)Nc1c(C)n(C)n(-c2ccccc2)c1=O	?	77.0	-1.3%	-1.3%	?
C[C@]12CC[C@@H]3c4ccc(O)c(O)c4CC[C@H]3[C@@H]1CC[C@@H]2O	.	-91.4*	12.6µM*	?	.
COc1cc(NC(=O)CN2Cc3ccccc3C2=O)cc(OC)c1OC	.	-6.0	.	-0.7%	.
SMILES	Pf growth 96h	HCMV antiviral	Giardia FBPA inh	Sm TGR block	Pf growth 48h
CC(OC(=O)CCc1cc(C(C)(C)C)c(O)c(C(C)(C)C)c1)C(=O)NC1CC1 (stereo not drawn)	0.657µM*	-17.1	.	-17.2%	0.465µM*
c1coc(-c2ncc[nH]2)c1	?	-18.6	-22.6%	-14.6%	0.9%
COc1cc(CNCc2c(C(=O)O)c(C)n(Cc3cccc(Cl)c3)c2C)cc(OC)c1OC	.	8.0	.	-7.2%	.
O=C1c2ccccc2C(=O)N1CCCCSc1nc2ccccc2c(=O)n1CCCN1CCOCC1	?	-103.7*	0.8%	14.3%	?
COc1ccccc1N(CC(=O)Nc1cc(S(=O)(=O)N(C)C)ccc1C)S(=O)(=O)c1cccs1	.	-4.9	.	.	.
CCOC(=O)C1(Cc2cccc(F)c2)CCN(C(=O)c2cscn2)CC1	?	-33.1	1.1%	71.6%	-3.2%
Cc1ccc2oc(=O)c3c4cc(O)c(O)cc4oc3c2c1	.	.	-7.8%	.	.
COc1ccc(-n2cc(CNC3CCN(C)CC3)c(-c3cccc(F)c3)n2)cc1	55.5%	-38.8	-1.1%	-6.3%	1.47µM*
